The results in this text go back to ChEMBL document CHEMBL1961873, “Compounds: GSK PKIS; Assays: Nanosyn kinase panel” (2012).

The structures appear in SMILES notation.

The first assay has as its target T1, Serine/threonine-protein kinase Nek1 (Homo sapiens) (UniProt Q96PY6).
T1 sequence (whole entry): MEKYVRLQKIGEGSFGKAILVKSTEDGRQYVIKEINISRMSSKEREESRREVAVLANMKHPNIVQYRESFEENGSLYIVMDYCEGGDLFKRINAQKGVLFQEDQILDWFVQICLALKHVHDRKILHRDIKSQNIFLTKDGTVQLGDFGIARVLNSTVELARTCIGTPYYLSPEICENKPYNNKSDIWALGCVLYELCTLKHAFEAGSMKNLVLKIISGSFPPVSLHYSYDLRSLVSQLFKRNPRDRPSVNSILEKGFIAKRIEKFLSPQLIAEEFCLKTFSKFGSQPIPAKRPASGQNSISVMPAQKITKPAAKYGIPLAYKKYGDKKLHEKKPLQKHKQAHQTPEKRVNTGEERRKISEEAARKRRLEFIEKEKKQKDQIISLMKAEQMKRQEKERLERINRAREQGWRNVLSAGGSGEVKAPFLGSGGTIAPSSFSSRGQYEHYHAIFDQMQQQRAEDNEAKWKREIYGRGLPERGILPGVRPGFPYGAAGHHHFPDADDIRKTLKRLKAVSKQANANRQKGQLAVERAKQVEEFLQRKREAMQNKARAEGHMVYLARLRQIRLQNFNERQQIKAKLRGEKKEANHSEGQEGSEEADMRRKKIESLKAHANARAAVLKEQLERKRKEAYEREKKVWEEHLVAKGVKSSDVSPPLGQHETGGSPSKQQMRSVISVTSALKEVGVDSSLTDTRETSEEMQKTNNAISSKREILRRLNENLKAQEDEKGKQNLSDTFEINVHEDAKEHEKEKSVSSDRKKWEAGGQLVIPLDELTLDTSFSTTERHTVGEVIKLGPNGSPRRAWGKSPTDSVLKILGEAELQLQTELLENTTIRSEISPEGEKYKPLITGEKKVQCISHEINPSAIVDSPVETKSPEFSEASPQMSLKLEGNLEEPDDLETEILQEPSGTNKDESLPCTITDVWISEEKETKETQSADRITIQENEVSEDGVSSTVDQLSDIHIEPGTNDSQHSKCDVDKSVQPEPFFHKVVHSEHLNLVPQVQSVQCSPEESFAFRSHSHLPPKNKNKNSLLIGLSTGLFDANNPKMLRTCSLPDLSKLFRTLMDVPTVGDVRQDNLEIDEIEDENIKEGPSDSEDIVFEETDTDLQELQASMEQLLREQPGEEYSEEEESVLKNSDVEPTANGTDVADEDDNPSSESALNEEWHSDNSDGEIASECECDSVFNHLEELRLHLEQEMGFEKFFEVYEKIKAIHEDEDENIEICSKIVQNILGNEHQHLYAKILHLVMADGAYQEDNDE
The settings on record: at 1 µM.
Usually inhibition stands for the drop in the measured response relative to a control, in per cent. Take `C/C(Nc1ccc(S(N)(=O)=O)cc1)=C1/C(=O)Nc2ccccc21`: the inhibition was found to be 0.52%.

Take `NC(=O)Cc1ccccc1Oc1nccc(-c2c(-c3ccc(F)cc3)ncn2C2CCNCC2)n1`: the inhibition is 4.11%.

Turning to `Fc1ccc(-c2ncn(CCCN3CCOCC3)c2-c2ccncc2)cc1`, the inhibition worked out at 0.52%.

For the compound `c1ccc(Oc2ccc(Nc3ncc(-c4ccccc4)o3)cc2)cc1`, the inhibition stood at 1.89%.

With `COc1ccc2cc(-c3c(-c4ccncc4)nc(-c4ccc(S(C)(=O)=O)cc4C)n3C)ccc2c1`, the inhibition is 4.4%.

Turning to `O=C(NCC1CC1)c1ccc(-c2cccc(C(=O)NC3CC3)c2)cc1`, the inhibition turned out to be 2.92%.

In the case of `O=C(Nc1ccc(Oc2ccc3[nH]c(NC(=O)c4ccccc4)nc3c2)cc1)Nc1cc(C(F)(F)F)ccc1F`, the inhibition was determined as 2.89%.

`COc1cc2ncn(-c3cc(OCCc4ccccc4)c(C(N)=O)s3)c2cc1OC`: the inhibition stood at 1.3%.

In the case of `C[C@@H](Oc1cc(-n2cnc3ccc(OCC4CCN(C)CC4)cc32)sc1C(N)=O)c1ccccc1Cl`, the inhibition was found to be 54.1%.

As for `CS(=O)(=O)CCNCc1cc(-c2cc3c(Nc4ccc(OCc5cccc(F)c5)c(Cl)c4)ncnc3s2)cs1`, the inhibition was determined as 5.81%.

Turning to `CCc1nccc2c1nc(-c1nonc1N)n2CC`, the inhibition amounted to 1.55%.

Turning to `COc1cccc(/C=N/Nc2ncnc3c2cnn3-c2cccc(OC)c2)c1`, the inhibition stood at 3.93%.

Take `COc1ccc2cc(-c3c(-c4ccncc4)nc(-c4ccc([S+](C)[O-])cc4C)n3C)ccc2c1` (stereo not drawn): the inhibition is 0.54%.

As to `O=C(Nc1n[nH]c2nc(-c3ccco3)ccc12)C1CC1`, the inhibition was found to be 1.36%.

Consider `Cc1ccc(C(=O)NC(C)C)cc1-c1ccc(C(=O)NCC2CC2)cc1`, for which the inhibition was -1.39%.

Consider `FC(F)(F)c1cccc(Nc2nccc(-c3cnn4nc(-c5ccccc5)ccc34)n2)c1`, for which the inhibition is 2.59%.

Take `O=C(Nc1n[nH]c2cc(-c3cc(F)ccc3F)ccc12)C1CC1`: the inhibition stood at 0.65%.

Regarding `CN(c1ccc(NC(=O)Nc2c(Cl)cccc2Cl)cc1)c1ccnc(Nc2cccc(CS(C)(=O)=O)c2)n1`, the inhibition was found to be 1.93%.

Regarding `COc1cc2ncn(-c3cc(OCc4ccccc4C(F)(F)F)c(C(C)=O)s3)c2cc1OC`, the inhibition amounted to 1.9%.

As to `COc1cc(Nc2ncc3c(C)nc(-c4cccc(Oc5ccccc5)c4)n3n2)cc(OC)c1OC`, the inhibition worked out at 11.3%.

For the compound `CNC(=O)c1cncc(/C=C/c2c(C)cccc2C)c1`, the inhibition was determined as 2.88%.

On to `NCc1ccc(-n2c(-c3nonc3N)nc3cnccc32)cc1`, for which the inhibition turned out to be 3.48%.

As for `O=C1Nc2ccc(I)cc2C1=Cc1cc(Br)c(O)c(Br)c1`, the inhibition amounted to 3.61%.

On to `NS(=O)(=O)c1ccc(Nc2cc(-c3ccc(O)c(F)c3)n[nH]2)cc1`, for which the inhibition was -1.21%.

As for `CN(C)c1ccc2c(c1)/C(=C/Nc1ccc(S(N)(=O)=O)cc1)C(=O)N2`, the inhibition is 2.38%.

Take `Fc1ccc(-c2ncn(C3CCNCC3)c2-c2ccnc(Oc3ccc(F)c(F)c3)n2)cc1`: the inhibition was determined as 0.52%.

On to `N#Cc1ccc(Oc2nccc(-c3c(-c4ccc(F)cc4)ncn3C3CCNCC3)n2)cc1`, for which the inhibition stood at 2.49%.

Turning to `COc1cc(C)c(N(C)C(=O)CN(C)C)cc1Nc1nc(Nc2cccc(F)c2C(N)=O)c2cc[nH]c2n1`, the inhibition stood at 1.66%.

Regarding `COc1cc2ncn(-c3cc(OCc4cccs4)c(C(N)=O)s3)c2cc1OC`, the inhibition is 7.88%.

`CCc1cccc(CC)c1/C=C/c1cncc(C(=O)NC)c1`: the inhibition worked out at 1.92%.

In the case of `COc1ccc(C2=C(N3CCc4ccccc43)C(=O)NC2=O)cc1`, the inhibition is 5.54%.

`Fc1ccc(-c2c(-c3ccncc3)nc3n2CCS3)cc1`: the inhibition turned out to be 3.2%.

In the case of `CCS(=O)(=O)c1ccc(OC)c(Nc2ncc(-c3ccccc3Cl)o2)c1`, the inhibition was found to be 4.41%.

Regarding `CN(C)CCOc1ccc(-c2cc(-c3ccc4c(c3)CCC4=NO)c(-c3ccncc3)o2)cc1`, the inhibition was 0.32%.

A further assay addresses T2, Serine/threonine-protein kinase Nek2 (Homo sapiens) (UniProt P51955).
T2 sequence (whole entry): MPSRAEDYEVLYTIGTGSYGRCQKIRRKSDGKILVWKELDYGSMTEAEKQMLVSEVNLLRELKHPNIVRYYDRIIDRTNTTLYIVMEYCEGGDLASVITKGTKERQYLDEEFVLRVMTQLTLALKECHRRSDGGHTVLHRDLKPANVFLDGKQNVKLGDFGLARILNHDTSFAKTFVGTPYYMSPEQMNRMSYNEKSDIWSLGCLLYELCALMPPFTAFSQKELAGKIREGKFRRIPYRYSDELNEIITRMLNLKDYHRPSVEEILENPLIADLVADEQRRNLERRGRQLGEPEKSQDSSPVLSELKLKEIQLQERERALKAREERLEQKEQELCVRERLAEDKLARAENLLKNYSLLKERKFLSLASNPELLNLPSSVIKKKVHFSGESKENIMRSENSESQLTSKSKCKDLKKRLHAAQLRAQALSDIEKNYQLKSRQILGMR
The settings on record: at 0.1 µM.
Regarding `C/C(Nc1ccc(S(N)(=O)=O)cc1)=C1/C(=O)Nc2ccccc21`, the inhibition was -0.14%.

Consider `NC(=O)Cc1ccccc1Oc1nccc(-c2c(-c3ccc(F)cc3)ncn2C2CCNCC2)n1`, for which the inhibition was found to be 2.13%.

As to `Fc1ccc(-c2ncn(CCCN3CCOCC3)c2-c2ccncc2)cc1`, the inhibition was -0.45%.

Take `c1ccc(Oc2ccc(Nc3ncc(-c4ccccc4)o3)cc2)cc1`: the inhibition is 1.83%.

With `COc1ccc2cc(-c3c(-c4ccncc4)nc(-c4ccc(S(C)(=O)=O)cc4C)n3C)ccc2c1`, the inhibition is 5.82%.

With `O=C(NCC1CC1)c1ccc(-c2cccc(C(=O)NC3CC3)c2)cc1`, the inhibition came to 1.96%.

As for `O=C(Nc1ccc(Oc2ccc3[nH]c(NC(=O)c4ccccc4)nc3c2)cc1)Nc1cc(C(F)(F)F)ccc1F`, the inhibition was 4.15%.

For the compound `COc1cc2ncn(-c3cc(OCCc4ccccc4)c(C(N)=O)s3)c2cc1OC`, the inhibition came out at 2.3%.

As for `C[C@@H](Oc1cc(-n2cnc3ccc(OCC4CCN(C)CC4)cc32)sc1C(N)=O)c1ccccc1Cl`, the inhibition was found to be 22.1%.

With `CS(=O)(=O)CCNCc1cc(-c2cc3c(Nc4ccc(OCc5cccc(F)c5)c(Cl)c4)ncnc3s2)cs1`, the inhibition was 6.26%.

As for `CCc1nccc2c1nc(-c1nonc1N)n2CC`, the inhibition was found to be 0.45%.

With `COc1cccc(/C=N/Nc2ncnc3c2cnn3-c2cccc(OC)c2)c1`, the inhibition was found to be 5.68%.

On to `COc1ccc2cc(-c3c(-c4ccncc4)nc(-c4ccc([S+](C)[O-])cc4C)n3C)ccc2c1` (stereo not drawn), for which the inhibition was -0.64%.

Consider `O=C(Nc1n[nH]c2nc(-c3ccco3)ccc12)C1CC1`, for which the inhibition was -0.12%.

With `Cc1ccc(C(=O)NC(C)C)cc1-c1ccc(C(=O)NCC2CC2)cc1`, the inhibition is -3.14%.

With `FC(F)(F)c1cccc(Nc2nccc(-c3cnn4nc(-c5ccccc5)ccc34)n2)c1`, the inhibition stood at 1.73%.

Consider `O=C(Nc1n[nH]c2cc(-c3cc(F)ccc3F)ccc12)C1CC1`, for which the inhibition was determined as 3.53%.

In the case of `CN(c1ccc(NC(=O)Nc2c(Cl)cccc2Cl)cc1)c1ccnc(Nc2cccc(CS(C)(=O)=O)c2)n1`, the inhibition turned out to be 0.12%.

Regarding `COc1cc2ncn(-c3cc(OCc4ccccc4C(F)(F)F)c(C(C)=O)s3)c2cc1OC`, the inhibition came to 3.91%.

Turning to `COc1cc(Nc2ncc3c(C)nc(-c4cccc(Oc5ccccc5)c4)n3n2)cc(OC)c1OC`, the inhibition turned out to be 7.11%.

As to `CNC(=O)c1cncc(/C=C/c2c(C)cccc2C)c1`, the inhibition is 0.66%.

In the case of `NCc1ccc(-n2c(-c3nonc3N)nc3cnccc32)cc1`, the inhibition came out at 6.17%.

In the case of `O=C1Nc2ccc(I)cc2C1=Cc1cc(Br)c(O)c(Br)c1`, the inhibition was 4.91%.

With `NS(=O)(=O)c1ccc(Nc2cc(-c3ccc(O)c(F)c3)n[nH]2)cc1`, the inhibition is -3.94%.

For the compound `CN(C)c1ccc2c(c1)/C(=C/Nc1ccc(S(N)(=O)=O)cc1)C(=O)N2`, the inhibition worked out at 2.78%.

In the case of `Fc1ccc(-c2ncn(C3CCNCC3)c2-c2ccnc(Oc3ccc(F)c(F)c3)n2)cc1`, the inhibition is 5.55%.

Regarding `N#Cc1ccc(Oc2nccc(-c3c(-c4ccc(F)cc4)ncn3C3CCNCC3)n2)cc1`, the inhibition came out at 4.13%.

Turning to `COc1cc(C)c(N(C)C(=O)CN(C)C)cc1Nc1nc(Nc2cccc(F)c2C(N)=O)c2cc[nH]c2n1`, the inhibition is 3.24%.

Consider `COc1cc2ncn(-c3cc(OCc4cccs4)c(C(N)=O)s3)c2cc1OC`, for which the inhibition was determined as 4.6%.

Regarding `CCc1cccc(CC)c1/C=C/c1cncc(C(=O)NC)c1`, the inhibition worked out at 3.4%.

For `COc1ccc(C2=C(N3CCc4ccccc43)C(=O)NC2=O)cc1`, the inhibition was found to be 5.3%.

As for `Fc1ccc(-c2c(-c3ccncc3)nc3n2CCS3)cc1`, the inhibition turned out to be 2.33%.

For `CCS(=O)(=O)c1ccc(OC)c(Nc2ncc(-c3ccccc3Cl)o2)c1`, the inhibition amounted to 0.42%.

On to `CN(C)CCOc1ccc(-c2cc(-c3ccc4c(c3)CCC4=NO)c(-c3ccncc3)o2)cc1`, for which the inhibition was -0.54%.
